From the supplement of paper PMC12494721
Structures can show the parent of a compound that is named as a salt.

How the values were obtained:
Conditions in all cases: incubation time: 27 h, anaerobic, 37 °C;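 for the amine columns active = adjusted P below 0.05 in both replicates with a change the same way and a mean fold change under 0.8 or over 1.25; inactive = the rest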
[1] = test system: Clostridium sporogenes DSM 1664; experiment: growth (OD595) fold change vs plate DMSO controls (fold change (ratio)); higher = more growth
Outline: (§1)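 Shaken 96-well cultures in mGAM, grown anaerobically for 27 h at 37 °C, were read at 595 nm. OD came from blank-subtracted readings, corrected for background with 20 µM compound solutions in water and scaled by a calibration factor of 5. Growth is the fold change versus the plate's median DMSO control. Values average 2 biological replicates, and any fold change above 1.5 is NA.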

Escherichia coli IAI1 [2] = experiment: as above
Outline: as §1

[3] = test system: Klebsiella aerogenes DSM 30053; experiment: as above
Outline: as §1

[4] = test system: Ruminococcus gnavus DSM 108212; experiment: as above
Outline: as §1

[5] = test system: Klebsiella aerogenes DSM 30053; experiment: fold change of Histamine concentration vs plate DMSO controls (fold change (ratio)); higher = more amine produced, active = hit call of the paper (significant change in both replicates, either direction)
Outline: (§2)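 Using LC–triple-quadrupole MS with dynamic MRM, amines were quantified against external calibration curves and corrected for drift within each batch. Samples were whole anaerobic mGAM cultures of four gut strains, grown 27 h at 37 °C from OD 0.1 before 1:1 dilution, extracted with cold acetonitrile/methanol containing 0.1% formic acid and centrifuged. Compounds were present at 20 µM final (sweeteners at 50 µM final). The numbers are fold changes versus plate DMSO controls, each the mean of 2 biological replicates.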

[6] = test system: Clostridium sporogenes DSM 1664; experiment: fold change of Tryptamine concentration vs plate DMSO controls (fold change (ratio)); higher = more amine produced, active = hit call of the paper (significant change in both replicates, either direction)
Outline: as §2

[7] = test system: Ruminococcus gnavus DSM 108212; experiment: as above
Outline: as §2

Escherichia coli IAI1 [8] = experiment: fold change of Putrescine concentration vs plate DMSO controls (fold change (ratio)); higher = more amine produced, active = hit call of the paper (significant change in both replicates, either direction)
Outline: as §2

[9] = test system: Klebsiella aerogenes DSM 30053; experiment: as above
Outline: as §2

Escherichia coli IAI1 [10] = experiment: fold change of Cadaverine concentration vs plate DMSO controls (fold change (ratio)); higher = more amine produced, active = hit call of the paper (significant change in both replicates, either direction)
Outline: as §2

[11] = test system: Klebsiella aerogenes DSM 30053; experiment: as above
Outline: as §2

[12] = test system: Ruminococcus gnavus DSM 108212; experiment: fold change of 2-Phenylethylamine concentration vs plate DMSO controls (fold change (ratio)); higher = more amine produced, active = hit call of the paper (significant change in both replicates, either direction)
Outline: as §2

SMILES | growth [1] | growth (Escherichia coli IAI1 [2]) | growth [3] | growth [4] | fold change of Histamine concentration [5] | fold change of Tryptamine concentration [6] | fold change of Tryptamine concentration [7] | fold change of Putrescine concentration (Escherichia coli IAI1 [8]) | fold change of Putrescine concentration [9] | fold change of Cadaverine concentration (Escherichia coli IAI1 [10]) | fold change of Cadaverine concentration [11] | fold change of 2-Phenylethylamine concentration [12]
CC1(C)OC(=O)NC1=O [Dimethadione] (20 µM) | 0.999 | 0.98 | 0.949 | 1.02 | 0.952 (inactive) | 1.03 (inactive) | 0.747 (inactive) | 1.02 (inactive) | 1 (inactive) | 1.01 (inactive) | 0.992 (inactive) | 0.853 (inactive)
N[C@@H]1CCCCN(c2c(F)cc3c(=O)c(C(=O)O)cn(C4CC4)c3c2Cl)C1 [Besifloxacin hydrochloride] (20 µM) | 0.0111 | 0.0312 | 0.191 | 0.266 | 0.189 (active) | 0.0464 (active) | 0.149 (active) | 0.814 (inactive) | 1.08 (inactive) | 0.267 (active) | 0.988 (inactive) | 0.166 (active)
c1ccc2[nH]c(-c3cscn3)nc2c1 [Tiabendazole] (20 µM) | 1.06 | 0.991 | 0.899 | 0.962 | 1.12 (inactive) | 1.01 (inactive) | 1.02 (inactive) | 0.997 (inactive) | 0.964 (inactive) | 1.04 (inactive) | 0.979 (inactive) | 1.04 (inactive)
C[C@]12CC[C@H]3C(=CCc4cc(O)ccc43)[C@@H]1CCC2=O [Equilin] (20 µM) | 0.994 | 0.964 | 0.954 | 1 | 1.01 (inactive) | 1.02 (inactive) | 0.996 (inactive) | 1.07 (inactive) | 0.996 (inactive) | 1.03 (inactive) | 0.978 (inactive) | 0.93 (inactive)
CN(C)CCC=C1c2ccccc2COc2ccccc21 [Doxepin hydrochloride] (20 µM) | 1.04 | 0.995 | 0.978 | 0.833 | 0.999 (inactive) | 0.959 (inactive) | 0.977 (inactive) | 1.03 (inactive) | 1 (inactive) | 0.919 (inactive) | 1 (inactive) | 0.921 (inactive)
Cc1c(N)c(=O)n(-c2ccccc2)n1C [Ampyrone] (20 µM) | 1.01 | 0.995 | 0.983 | 0.854 | 0.947 (inactive) | 1.07 (inactive) | 0.901 (inactive) | 0.975 (inactive) | 0.992 (inactive) | 1.03 (inactive) | 1.01 (inactive) | 0.926 (inactive)
CCCC1C(=O)N2C(N(C)C)=Nc3ccc(C)cc3N2C1=O (stereo not drawn) [Azapropazone] (20 µM) | 1.1 | 1 | 0.964 | 1.01 | 1.08 (inactive) | 1.09 (inactive) | 0.961 (inactive) | 0.996 (inactive) | 1 (inactive) | 0.997 (inactive) | 0.978 (inactive) | 0.91 (inactive)
Cc1cccc(Nc2ccccc2C(=O)O)c1C [Mefenamic acid] (20 µM) | 1.08 | 0.988 | 0.961 | 1.03 | 1.05 (inactive) | 0.983 (inactive) | 1.01 (inactive) | 1.01 (inactive) | 0.998 (inactive) | 0.976 (inactive) | 0.995 (inactive) | 0.982 (inactive)
CN1C2CCCC1CC(NC(=O)c1nn(C)c3ccccc13)C2 (stereo not drawn) [Granisetron] (20 µM) | 1.04 | 1.02 | 1.01 | 1.04 | 1.02 (inactive) | 1.04 (inactive) | 1.07 (inactive) | 1.05 (inactive) | 1 (inactive) | 0.999 (inactive) | 1.01 (inactive) | 1.08 (inactive)
O=C(CCCCC(=O)Nc1c(I)cc(I)c(C(=O)O)c1I)Nc1c(I)cc(I)c(C(=O)O)c1I [Iodipamide] (20 µM) | 0.854 | 1.01 | 0.982 | 0.98 | 1.04 (inactive) | 1.02 (inactive) | 0.925 (inactive) | 1.13 (inactive) | 1.02 (inactive) | 1.01 (inactive) | 0.989 (inactive) | 0.892 (inactive)
O=C1CCc2cc(OCCCCc3nnnn3C3CCCCC3)ccc2N1 [Cilostazol] (20 µM) | 1.06 | 0.963 | 0.98 | 0.879 | 1.04 (inactive) | 1.02 (inactive) | 0.994 (inactive) | 1.01 (inactive) | 1.03 (inactive) | 1.03 (inactive) | 0.995 (inactive) | 0.936 (inactive)
N=C(N)NC(=O)Cc1c(Cl)cccc1Cl [Guanfacine hydrochloride] (20 µM) | 0.939 | 0.961 | 1.03 | 0.811 | 0.903 (inactive) | 0.953 (inactive) | 1.01 (inactive) | 1.02 (inactive) | 0.99 (inactive) | 1.01 (inactive) | 1.01 (inactive) | 1.02 (inactive)
O=C1NCCN1CCN1CCC(c2cn(-c3ccc(F)cc3)c3ccc(Cl)cc23)CC1 [Sertindole] (20 µM) | 0.981 | 1.05 | 1.09 | 1.16 | 0.923 (inactive) | 0.952 (inactive) | 0.908 (inactive) | 1.31 (inactive) | 0.982 (inactive) | 0.999 (inactive) | 1 (inactive) | 1.09 (inactive)
CN1[C@@H]2CC[C@H]1C[C@@H](OC(c1ccccc1)c1ccccc1)C2 [Benztropine mesylate] (20 µM) | 1.11 | 0.99 | 0.975 | 1 | 1.09 (inactive) | 1.03 (inactive) | 0.964 (inactive) | 1.03 (inactive) | 1.03 (inactive) | 1.05 (inactive) | 0.995 (inactive) | 1 (inactive)
Nc1nnc(-c2cccc(Cl)c2Cl)c(N)n1 [Lamotrigine] (20 µM) | 0.937 | 0.978 | 0.986 | 0.963 | 0.977 (inactive) | 1.03 (inactive) | 1.04 (inactive) | 0.946 (inactive) | 1.02 (inactive) | 1.23 (inactive) | 0.989 (inactive) | 1.06 (inactive)
CN(C)c1ccc2nc3ccc(=[N+](C)C)cc-3sc2c1 [Methylene blue] (20 µM) | 0.774 | 0.466 | 0.42 | 0.00745 | 0.942 (inactive) | 0.998 (inactive) | 1.02 (inactive) | 0.965 (inactive) | 0.928 (inactive) | 0.941 (inactive) | 0.989 (inactive) | 1.09 (inactive)
CCOC(=O)O[C@]1(C(=O)OCCl)CC[C@H]2[C@@H]3CCC4=CC(=O)C=C[C@]4(C)[C@H]3[C@@H](O)C[C@@]21C [Loteprednol etabonate] (20 µM) | 1.29 | 1.26 | 1.08 | 1.08 | 0.899 (inactive) | 1.03 (inactive) | 1.01 (inactive) | 1.25 (inactive) | 1 (inactive) | 0.955 (inactive) | 1.01 (inactive) | 1.02 (inactive)
Nc1nc(=O)c2nc(CNc3ccc(C(=O)N[C@@H](CCC(=O)O)C(=O)O)cc3)cnc2[nH]1 [Folic acid] (20 µM) | 0.939 | 1.08 | 0.988 | 0.783 | 0.93 (inactive) | 1.04 (inactive) | 0.955 (inactive) | 1.05 (inactive) | 0.997 (inactive) | 0.98 (inactive) | 1.01 (inactive) | 0.928 (inactive)
C[C@@]12CC[C@@H]3[C@@](CC[C@H]4[C@@]3(C)CCC[C@@]4(C)C(=O)O)(CC1=O)C2 [Iso-Steviol] (50 µM) | 1.08 | 0.954 | 1.03 | 1.09 | 1.02 (inactive) | 0.905 (inactive) | 1 (inactive) | 0.992 (inactive) | 1.02 (inactive) | 0.963 (inactive) | 1.02 (inactive) | 0.996 (inactive)
Nc1ccc2cc3ccc(N)cc3nc2c1 [Proflavine hemisulfate] (20 µM) | 1.13 | 0.951 | 1 | 1.02 | 0.816 (inactive) | 1 (inactive) | 0.861 (inactive) | 1.03 (inactive) | 0.963 (inactive) | 1.16 (inactive) | 0.982 (inactive) | 0.861 (inactive)
CCn1cc(C(=O)O)c(=O)c2cc(F)c(N3CCNC(C)C3)c(F)c21 (stereo not drawn) [Lomefloxacin hydrochloride] (20 µM) | 0.0338 | 0.0575 | 0.252 | 1.01 | 0.0674 (active) | 0.0603 (active) | 1.03 (inactive) | 0.781 (active) | 0.627 (active) | 0.166 (active) | 0.981 (inactive) | 1.03 (inactive)
CC[C@H]1OC(=O)[C@H](C)[C@@H](O[C@H]2C[C@@](C)(OC)[C@@H](O)[C@H](C)O2)[C@H](C)[C@@H](O[C@@H]2O[C@H](C)C[C@H](N(C)C)[C@H]2O)[C@](C)(O)C[C@@H](C)C(=O)[C@H](C)[C@@H](O)[C@]1(C)O [Erythromycin] (20 µM) | 0.0078 | 0.762 | 1.16 | 0.129 | 0.3 (inactive) | 0.0554 (active) | 0.144 (active) | 0.459 (inactive) | 0.936 (inactive) | 0.942 (inactive) | 1.07 (inactive) | 0.137 (active)
CN(CCCN1c2ccccc2CCc2ccccc21)CC(=O)c1ccc(Cl)cc1 [Lofepramine] (20 µM) | 1.02 | 0.937 | 1.02 | 1.2 | 0.986 (inactive) | 1.04 (inactive) | 0.891 (inactive) | 1.01 (inactive) | 1.03 (inactive) | 0.989 (inactive) | 0.999 (inactive) | 0.851 (inactive)
COC(=O)C1=C(C)NC(C)=C(C(=O)OCC(C)C)C1c1ccccc1[N+](=O)[O-] (stereo not drawn) [Nisoldipine] (20 µM) | 0.851 | 1.13 | 1.02 | 0.871 | 0.949 (inactive) | 1.06 (inactive) | 0.899 (inactive) | 1.1 (inactive) | 1 (inactive) | 0.981 (inactive) | 1.01 (inactive) | 0.898 (inactive)
